Compounds without any hit were thinned out: in the full panel of roughly 83,000, 20% have a hit.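 Single-dose data. Exposure time 48 hours. Values below 10 considered active.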 Calls of active or inactive are those of the source.
Experiments:
Assay in all cases: NCI-60 one-dose screen, 48 h (100 = growth as untreated, 0 = no growth, -100 = all killed)
Settings in all cases: 10 µM
786-0 renal = test system: 786-0 renal
MALME-3M melanoma = test system: MALME-3M melanoma
MDA-MB-231 breast = test system: MDA-MB-231 breast
SF-268 CNS = test system: SF-268 CNS
SF-295 CNS = test system: SF-295 CNS
UACC-257 melanoma = test system: UACC-257 melanoma
UACC-62 melanoma = test system: UACC-62 melanoma
SK-MEL-28 melanoma = test system: SK-MEL-28 melanoma
SK-MEL-2 melanoma = test system: SK-MEL-2 melanoma
EKVX NSCLC = test system: EKVX NSCLC
SN12C renal = test system: SN12C renal
UO-31 renal = test system: UO-31 renal
TK-10 renal = test system: TK-10 renal
CAKI-1 renal = test system: CAKI-1 renal
A498 renal = test system: A498 renal
OVCAR-8 ovarian = test system: OVCAR-8 ovarian
OVCAR-5 ovarian = test system: OVCAR-5 ovarian
IGROV1 ovarian = test system: IGROV1 ovarian
OVCAR-3 ovarian = test system: OVCAR-3 ovarian
HS 578T breast = test system: HS 578T breast

SMILES	growth (786-0 renal)	growth (MALME-3M melanoma)	growth (MDA-MB-231 breast)	growth (SF-268 CNS)	growth (SF-295 CNS)	growth (UACC-257 melanoma)	growth (UACC-62 melanoma)	growth (SK-MEL-28 melanoma)	growth (SK-MEL-2 melanoma)	growth (EKVX NSCLC)	growth (SN12C renal)	growth (UO-31 renal)	growth (TK-10 renal)	growth (CAKI-1 renal)	growth (A498 renal)	growth (OVCAR-8 ovarian)	growth (OVCAR-5 ovarian)	growth (IGROV1 ovarian)	growth (OVCAR-3 ovarian)	growth (HS 578T breast)
C#C[C@]1(O)CC[C@H]2[C@@H]3CC=C4c5sc(Nc6cc(C)cc(C)n6)nc5CC[C@]4(C)[C@H]3CC[C@@]21C	-52.2% (active)	-39.8% (active)	-44.9% (active)	7.69% (active)	-75.3% (active)	-49.4% (active)	-53.1% (active)	-56.8% (active)	-28.4% (active)	-14% (active)	-3.77% (active)	-65.9% (active)	4.66% (active)	-27.6% (active)	-73.5% (active)	4.44% (active)	-21.9% (active)	26.2% (inactive)	-3.49% (active)	-20.5% (active)
COc1cccc(O)c1/C=C1\SCc2cc3c(OC)cccc3[o+]c21	105% (inactive)	107% (inactive)	102% (inactive)	103% (inactive)	99% (inactive)	103% (inactive)	98.7% (inactive)	105% (inactive)	110% (inactive)	105% (inactive)	101% (inactive)	65.5% (inactive)	111% (inactive)	96.8% (inactive)	141% (inactive)	107% (inactive)	105% (inactive)	104% (inactive)	108% (inactive)	111% (inactive)
COc1cc2oc(-c3cccc(C(=O)Nc4ccc(Cl)cc4)c3)cc(=O)c2c(OCCN)c1OC	-80.9% (active)	-67.9% (active)	-86.7% (active)	-76.8% (active)	-81.4% (active)	-85.2% (active)	-86.7% (active)	-88.1% (active)	-94.5% (active)	-84.6% (active)	-91.1% (active)	-81.1% (active)	-91.2% (active)	-85% (active)	-93.9% (active)	-85.5% (active)	-87.4% (active)	-73.7% (active)	-87.8% (active)	-68.1% (active)
COc1cc(-c2nc3ccc(C)cc3[nH]2)ccc1OCc1nnc(-c2ccccc2Br)o1	31.4% (inactive)	66.8% (inactive)	69.7% (inactive)	79.3% (inactive)	-0.44% (active)	78.3% (inactive)	92% (inactive)	70.4% (inactive)	85.2% (inactive)	64.6% (inactive)	76.1% (inactive)	61.8% (inactive)	116% (inactive)	66% (inactive)	108% (inactive)	63.3% (inactive)	77.5% (inactive)	90.3% (inactive)	75.7% (inactive)	62.2% (inactive)
COc1ccc(C(=O)COc2ccc(NC(=O)Nc3ccccc3)cc2)cc1	94% (inactive)	85.3% (inactive)	94.1% (inactive)	91.6% (inactive)	90.5% (inactive)	93.8% (inactive)	80% (inactive)	102% (inactive)	80.8% (inactive)	82.7% (inactive)	91.1% (inactive)	80% (inactive)	101% (inactive)	72.7% (inactive)	104% (inactive)	87.2% (inactive)	98.7% (inactive)	94.8% (inactive)	104% (inactive)	97.3% (inactive)
COc1ccc(Cn2cc(C#N)c(N)c2C(C)=O)c(OC)c1	102% (inactive)	108% (inactive)	101% (inactive)	103% (inactive)	109% (inactive)	109% (inactive)	98.1% (inactive)	109% (inactive)	126% (inactive)	98.6% (inactive)	96.4% (inactive)	96.4% (inactive)	113% (inactive)	102% (inactive)	97.8% (inactive)	104% (inactive)	112% (inactive)	112% (inactive)	105% (inactive)	111% (inactive)
O=C(CN1CCN(c2ncnc3c2cnn3-c2ccccc2)CC1)Nc1ccc(Cl)cc1	40.4% (inactive)	-56.2% (active)	63.3% (inactive)	44.3% (inactive)	80.3% (inactive)	49.9% (inactive)	45.3% (inactive)	72.8% (inactive)	34.2% (inactive)	45% (inactive)	46.6% (inactive)	-60.5% (active)	97.3% (inactive)	-39.7% (active)	78.7% (inactive)	56.6% (inactive)	85.6% (inactive)	48% (inactive)	51.8% (inactive)	64.6% (inactive)
